Most compounds without a hit are left out; they make up all but 2.8% or so of the library.
PAFAH2 inh: inhibitors of human PAFAH2; 340,000 tested, 0.99% active; inhibition, % at 3.39 µM; Q99487; recombinant PAFAH2, FP-rhodamine activity probe, fluorescence polarization; AID 492956;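 active means inhibition above the mean over all tested compounds plus 3 SD, cut at about 30% in these data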;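 further: inhibitors block probe labeling of enzyme so polarization drops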
PAFAH1B3 FP inh: PAFAH1B3 (human) inhibition. Q15102. recombinant PAFAH1B3, FP-rhodamine probe, fluorescence polarization. inhibition, % at 3.39 µM. 340,000 tested, 0.28% active;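 active means inhibition above the screen-wide average of all tested compounds plus 3 SD, cut at about 25% in these data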
Fam108B counter: Fam108B inhibition, counter-screen for RBBP9 inhibitors; recombinant Fam108B, FP-Rh probe fluorescence polarization; inhibition, % at 9.51 µM; 300,000 tested, 0.33% active; AID 1947;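 active means inhibition above the screen mean inhibition plus 3 SD, computed separately per campaign, cut at about 18% in these data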;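 further: inhibitors lower polarization as less probe binds the enzyme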
PME-1 primary: PME-1 (human) inhibition | Q9Y570 | recombinant PME-1, FP-Rh probe fluorescence polarization | inhibition, % at 5.9 µM | 320,000 tested, 0.53% active;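 active means inhibition above the campaign mean of all compounds plus 3 SD, cut at about 26% in these data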;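 further: competitive labeling of PME-1 active site by serine hydrolase directed probe; inhibitors block probe labeling so polarization falls and inhibition rises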
pPAFAH inh: inhibitors of human plasma PAF acetylhydrolase (pPAFAH) | 330,000 tested, 1.5% active | inhibition, % at 3.39 µM | recombinant pPAFAH, FP-rhodamine probe fluorescence polarization | Q13093;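 active means inhibition above the mean inhibition across the screen plus 3 SD, cut at about 25% in these data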;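 further: inhibitors block binding of the rhodamine activity-based probe so polarization drops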
Target sequence (Q13093 whole entry, looked up): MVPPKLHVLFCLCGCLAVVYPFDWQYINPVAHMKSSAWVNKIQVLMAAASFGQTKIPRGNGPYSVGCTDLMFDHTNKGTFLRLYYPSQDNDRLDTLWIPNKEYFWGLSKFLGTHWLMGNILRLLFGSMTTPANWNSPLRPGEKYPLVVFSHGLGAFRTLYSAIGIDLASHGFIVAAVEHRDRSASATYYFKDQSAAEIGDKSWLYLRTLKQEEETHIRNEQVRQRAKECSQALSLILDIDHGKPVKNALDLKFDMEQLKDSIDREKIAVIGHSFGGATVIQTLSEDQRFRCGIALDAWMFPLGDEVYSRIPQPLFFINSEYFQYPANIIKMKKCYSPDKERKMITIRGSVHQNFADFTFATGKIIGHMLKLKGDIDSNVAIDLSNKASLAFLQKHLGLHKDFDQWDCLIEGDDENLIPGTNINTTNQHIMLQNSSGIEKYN
PAFAH1B2 inh: PAFAH1B2 (human) inhibition; 340,000 tested, 1.2% active; recombinant PAFAH1B2, FP-rhodamine activity probe, fluorescence polarization; inhibition, % at 3.39 µM;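 active means inhibition above the mean of all tested compounds plus 3 SD, cut at about 24% in these data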
Of the large screens only hits and unclear results are named; the others gave an inactive call.

O=C(CN1CCC(c2nc3ccccc3s2)CC1)NCc1cccs1	PME-1 primary 40
CCOc1ccccc1NC1=NCC(=O)N1Cc1ccc(F)cc1	pPAFAH inh 32
CC(=O)Nc1cc(Cl)c(N=Cc2ccc(O)cc2O)cc1Cl	pPAFAH inh 41
COC(=O)C(NC(=O)c1ccccc1Cl)(Nc1ncc(S(=O)(=O)c2ccc([N+](=O)[O-])cc2)s1)C(F)(F)F (centres undefined)	PAFAH1B2 inh 26
O=C(NNC(=O)c1ccc2ccccc2c1O)Nc1ccc(F)cc1	none
N#Cc1c(-c2ccccc2)nc(SCC(=O)NC2CCCCC2)[nH]c1=O	none
CCN(c1cccc(C)c1)S(=O)(=O)c1ccc2c(c1)NC(=O)CS2	none
O=[N+]([O-])c1cccc2nc3ccccc3c(NCCCn3ccnc3[N+](=O)[O-])c12	none (no result: Fam108B counter, PME-1 primary, pPAFAH inh)
COc1ccc(NC(=O)Nc2ccc3c(c2)C(=O)N([C@H](C)CO)C[C@H](C)[C@@H](CN(C)S(=O)(=O)c2cccs2)O3)cc1	none (no result: Fam108B counter, PME-1 primary)
NC(=O)COC(=O)c1ccc(Oc2ccccc2)cc1	none
O=C(/C=C/c1cccs1)N1CCN(c2ccccc2)CC1	none
COc1ccc(OC)c(Nc2ccc(Nc3cc(OC)ccc3OC)nn2)c1	pPAFAH inh 30.4
COc1ccc(Br)cc1/C=N/Nc1cccc(C(=O)O)c1	none
C=CCC1(CC=C)CCCN1C(=O)c1cc(COc2cncc(Cl)c2)on1	none
COc1cc(C=O)ccc1OCCSc1ccc(C)cc1	PAFAH1B2 inh 35
COc1ccccc1-n1c(SCC(=O)NC(C)(C)C)nc(O)cc1=O	none
CCc1ccc(NC(=O)COC(=O)CCC2CCCC2)cc1	none (no result: Fam108B counter)
O=c1ccc(NS(=O)(=O)c2ccccc2)cn1Cc1ccc(Cl)c(Cl)c1	pPAFAH inh 26
O=C1C2CCCCN2C(=O)N1CCCN1CCN(c2ccc(F)cc2)CC1 (centres undefined)	none
CC1(c2ccc(OC(F)F)cc2)NC(=O)N(CC(=O)Nc2ccc3[nH]c(=O)[nH]c3c2)C1=O (centres undefined)	pPAFAH inh 28
N#Cc1ccsc1NC(=O)CN1C(=O)NC2(CCCC2)C1=O	pPAFAH inh 27
C[C@H](OC(=O)NCc1ccc(C(F)(F)F)cc1)[C@@H]1O[C@@]2(C)CCC[C@@H]1O2	PAFAH1B2 inh 25 (no result: Fam108B counter)
Cc1cc(S(=O)(=O)Nc2nc(CN3CCOCC3)nc3sc4c(c23)CCCC4)ccc1F	none
CCN(CC)c1ccc(-c2nn3c(-c4ccccc4OC)nnc3s2)cc1	PME-1 primary 28, pPAFAH inh 25
COc1ccc(NS(=O)(=O)c2ccc(C)c(C(=O)NC3CCN(Cc4ccccc4)CC3)c2)cc1	pPAFAH inh 26
NC(=O)CN1C(=O)C(=O)N(Cc2ccc(Cl)cc2)C1=O	none
CC(=O)OCC1=C(C(=O)O)N2C(=O)[C@@H](NC(=O)Cc3ccccc3)[C@H]2SC1	none (no result: Fam108B counter, PME-1 primary, pPAFAH inh)
COc1ccc(-c2c(C)nn3c(N4CCN(Cc5ccccc5)CC4)cc(C)nc23)cc1OC	none
Cc1cccc(CSc2nc3sc(C)c(C)c3c(=O)n2Cc2ccco2)c1	none
c1ccc(NC2=NCCN2CCC2CCCCC2)cc1	none
CN1OC[C@@H]2CN[C@H](c3cccc(-c4ccccc4)c3)C[C@@H]21	none (no result: Fam108B counter, PME-1 primary, pPAFAH inh)
O=C1NC(CCc2ccccc2)C(=O)N1CCOc1cccc(Br)c1 (centres undefined)	PAFAH1B2 inh 26
COCC(C)NC(=O)NC1(C(F)(F)F)Oc2ccc(Cl)cc2O1 (centres undefined)	PAFAH1B2 inh 25
Cc1ccc(-c2cn(-c3ccccc3)c(SCC(N)=O)n2)cc1C	pPAFAH inh 30.4
Cc1ccc(S(=O)(=O)N2CCN(C(C)C(=O)NCC(C)c3ccccc3)CC2)cc1 (centres undefined)	PAFAH1B2 inh 29 (no result: Fam108B counter, PME-1 primary)
CN(C)c1ccc(C(=O)OCC(=O)N2CCCC2)cc1	none
CC(C)c1ccc2[nH]c(O)c(N=NC(=O)c3ccc(CSc4nncn4C)cc3)c2c1	PME-1 primary 30
C=CCSc1n[nH]c2nc3c(c(=O)n12)C1(CCCC1)Cc1ccccc1-3	PAFAH1B2 inh 44.1
N#Cc1cccc(NC(=O)CCNS(=O)(=O)c2ccc3[nH]c(=O)oc3c2)c1	none
O=C(CNc1cccc2ccccc12)N/N=C/C=C/c1ccco1	PME-1 primary 74
CC(C(=O)Nc1ccc(O)cc1C(=O)O)N1C(=O)/C(=C\c2cccs2)SC1=S (centres undefined)	pPAFAH inh 28
C[C@H](NC(=O)c1nc[nH]c1C(=O)NCC(=O)OCc1ccccc1)c1ccccc1	PAFAH1B2 inh 34.0

Screening data as filed in PubChem.
